Consider 89 compounds from PubChem BioAssay AID652010 (The Scripps Research Institute Molecular Screening Center, 2013).

Out of some 370,000 compounds screened, about 4,100 (1.1%) were called active.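 The calls were made as follows: active = inhibition above the mean over all tested compounds plus 3 SD (cut at about 3.6% in these data); inactive = the rest.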 For the sample, actives were picked, then their nearest neighbours and some compounds at random.

This assay can be described thus: relief of DAX-1 repression of SF-1 activity – cell-based, luminescence, SF-1 (NR5A1), full-length DAX-1, primary screen (AID 652010).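 Also: 0% = DAX-1 cells with DMSO and 100% = cells lacking DAX-1 with DMSO; higher inhibition means more luminescence from relief of DAX-1 repression.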 The note with it: HEK293T StAR-luciferase reporter, SF-1/DAX-1 repression relief; at 6.8 µM; active compounds read high.
With `O=S1(=O)c2ccc(N3CCN(Cc4ccccc4F)CC3)cc2Oc2ccccc2CN1Cc1cn(Cc2ccc(Cl)cc2)nn1`, the inhibition is -0.86% (inactive). Turning to `O=C(O)c1ccccc1-c1ccccc1C(=O)Nc1ccccc1Br`, the inhibition was 2.05% (inactive). As to `NC(=O)CSc1nnc(NC(=O)c2ccc3ccccc3c2)s1`, the inhibition was 6.15% (active). Consider `O=c1c2c(nc3n1CCCCC3)sc1c(O)cccc12`, for which the inhibition is 4.81% (active). Next, `CCOC(=O)N1CCN(C(=O)C[C@@H]2C(=O)N(CCc3ccc(Cl)cc3)C3=CCCC[C@]32C(=O)OCC)CC1`: -2.96% (inactive). For the compound `Cc1nc2ccc(C(=O)N3CCN(C(=O)C(C)(C)C)CC3)cc2n1C1CCCC1`, the inhibition was 1.16% (inactive). Take `O=C1C(=O)N(c2ccccc2)C(c2ccccc2)C1c1ccccc1` (centres undefined): the inhibition was -0.52% (inactive). As to `C[C@@H]1ON(C)[C@H]2C[C@H]3c4[nH]c5cccc(-c6ccc7c(c6)OCO7)c5c4CCN3C[C@@H]12`, the inhibition is 0.45% (inactive).

Regarding `CCOC(=O)N1CCN(C(=O)C[C@H]2C[C@@]3(C(=O)OC)C(=C[C@H](C4CCCC4)O[C@@H]3C)N(Cc3ccccc3)C2=O)CC1`, the inhibition is -0.29% (inactive). As to `CCOC(=O)c1c(S(=O)(=O)NCC(=O)Nc2ccc(C)cc2)c(C)n(C)c1C`, the inhibition is -0.57% (inactive). The result for `O=C1CC[C@@H](COc2ccc3[nH]cc(-c4ccccc4)c3c2-c2ccccc2)N1` reads -0.82% (inactive). The result for `COCCCNC(=O)c1ccc(CNS(=O)(=O)c2ccc(NC(C)=O)cc2)cc1` reads -0.22% (inactive); that for `COc1ccc(/C=C/C(=O)Nc2ccc(C34CC5CC(CC(O)(C5)C3)C4)cc2)cc1OC`, 8.95% (active); that for `Cc1nn(-c2ccccc2)c2c1C(c1cccc([N+](=O)[O-])c1)N(c1ccccc1)C(=O)N2` (centres undefined), -0.06% (inactive). For `Cc1sc2ncnc(N3CCC(C(=O)NNC(=O)c4ccc(F)cc4)CC3)c2c1C`, the inhibition was -3.62% (inactive).

As to `CCC(=O)NC(=Nc1nc2ccccc2s1)NC(=O)CC`, the inhibition was 3.92% (active). Take `COc1ccc(N2CCN(CCNS(=O)(=O)c3ccc(Cl)s3)CC2)cc1`: the inhibition was -1.29% (inactive). Next, `CC(C)c1cc(C(=O)N/N=C/c2ccoc2)c(O)c(C(C)C)c1`: -0.83% (inactive). Regarding `COC(=O)c1cc(S(=O)(=O)N2CCN(C(=O)C3CCCO3)CC2)cn1C` (centres undefined), the inhibition is 0.73% (inactive).

With `CCOc1ccc(NC(=O)C2CCCN(C(=O)Nc3ccccc3)C2)cc1` (centres undefined), the inhibition was -0.8% (inactive). `CC(Oc1ccccc1[N+](=O)[O-])C(=O)N/N=C/c1ccoc1` (centres undefined): the inhibition is 6.45% (active). Next, `COc1ccccc1C(=O)NC1CCCCN(C(C)C)C1=O` (centres undefined): -0.1% (inactive); `Cc1cc(C)cc(N(CCC#N)C(=O)CN2C(=O)NC3(CCCC3)C2=O)c1`: -0.09% (inactive); `CCOC(=O)Cn1c2c(n(-c3ccc(F)cc3)c1=O)C=C(c1ccccc1)[C@@H](C)C(C(=O)N(C)C1CCCCC1)=C2`: -1.69% (inactive). Next, `Clc1ccc(Nc2nc(-c3cccs3)cs2)nc1`: 5.93% (active).

As for `S=C(NN=Cc1ccccn1)Nc1ccccn1`, the inhibition was 3.77% (active).

Take `C=CC1=CCN(S(=O)(=O)C(C)(C)C)[C@@H]1CCO`: the inhibition was -0.3% (inactive). Turning to `Cc1sc2ncnc(N3CCC(C(=O)Nc4ccc(F)cc4Cl)CC3)c2c1C`, the inhibition is 1.94% (inactive).

With `O=C(N/N=C/c1sc(N2CCCCC2)nc1-c1cccs1)c1cccnc1`, the inhibition was -1.84% (inactive). For the compound `C=CCN1C(C(=O)OC)CN(Cc2cn(Cc3ccccc3)nn2)CCS1(=O)=O` (centres undefined), the inhibition was -0.18% (inactive). In the case of `Cc1ccc(NC(=S)NNC(=O)CSc2nnc(SCc3ccccc3Cl)s2)cc1`, the inhibition was -0.55% (inactive).

`O=C(Nc1ccc2c(c1)CCC2)c1ccc(Br)s1`: the inhibition was 11.2% (active). On to `CC(=O)c1cc(C#N)c(SCC(=O)Nc2nccs2)nc1C`, for which the inhibition is 0.62% (inactive). Next, `CCN(CC)C(=O)CC[C@@H]1CC[C@]2(CCCN(S(=O)(=O)C3CCCCC3)C2)O1`: -1.81% (inactive); `COC(=O)C(C(=O)OC)c1ccccc1NS(=O)(=O)c1cccc2ccccc12`: 0.06% (inactive); `CC(C)(C)n1nc2c(c1NC(=O)c1ccc(S(=O)(=O)N3CCCC3)cc1)CS(=O)C2` (centres undefined): -0.67% (inactive).

In the case of `CCc1nonc1NC(=O)c1oc2ccc(Cl)cc2c1C`, the inhibition is 0.27% (inactive). Next, `O=C(NCc1cccs1)c1ccc2c(c1)ncn2C1CCCC1`: 0.35% (inactive). Next, `CC(=O)c1ccc(NC(=O)CCc2nnc3ccc(NCc4ccco4)nn23)cc1`: 4.34% (active); `CCOc1ccccc1NC(=O)CCc1nnc2ccc(NCc3ccco3)nn12`: -0.55% (inactive); `CN(C)CCN(C(=O)CN1C(=O)c2ccccc2C1=O)c1nc2cc3c(cc2s1)OCCO3`: 4.33% (active). The result for `CC(CCN1CCC(C(O)(c2ccccc2)c2ccccc2)CC1)Oc1ccc(Cl)cc1` (centres undefined) reads 0.18% (inactive). With `CCOC(=O)C1=C(C)NC2=C(C(=O)CC(C)(C)C2)C1c1ccc2c(c1)OCO2` (centres undefined), the inhibition is -0.98% (inactive). The result for `O=C(Nc1ccc(Br)cc1)OCCN1C(=O)CCC12CCC(c1ccccc1)CC2` (centres undefined) reads 0.27% (inactive); that for `CCC(C)[C@@H](C(=O)OC)N(CCc1cn(Cc2ccccc2)nn1)S(=O)(=O)c1ccccc1Br` (some centres undefined), -0.61% (inactive); that for `COC(=O)c1cccc(Cn2ccc3ccc(-c4ccc5ccn(C(=O)c6ccccc6C)c5c4)cc32)c1`, -1.7% (inactive). For the compound `COc1ccc(C2C(C(C)=O)=C(O)C(=O)N2c2nccs2)cc1` (centres undefined), the inhibition is 0.43% (inactive). Consider `Cc1ccc(N/N=C2\COC(C)(C)CC2=O)cc1`, for which the inhibition is -0.09% (inactive). The result for `CC(C)c1ccc(NS(=O)(=O)c2cn(C)c(=O)n(C)c2=O)cc1` reads 1.86% (inactive); that for `Cc1ccccc1Nc1nc(N)nc(CSc2ccccc2)n1`, 6.39% (active). As to `N#Cc1ccc(CSc2nnc3ccccn23)cc1`, the inhibition is -0.37% (inactive). `CCOC(=O)c1c(NC(=S)SC)sc(C(=O)N2CCc3ccccc3C2)c1C`: the inhibition is 0.68% (inactive). Take `CC(OC(=O)CNC(=O)c1ccco1)C(=O)Nc1ccc(Cl)cn1` (centres undefined): the inhibition is -0.16% (inactive).

For `O=C1Nc2ccccc2OC1CC(=O)N1CCCCCCC1` (centres undefined), the inhibition is -0.39% (inactive). As for `Cc1nc2cc(NC(=O)Nc3cccc(F)c3)ccc2n1C`, the inhibition was 5.18% (active).

As to `O=C(CSc1cccc[n+]1[O-])c1ccc(-c2ccccc2)cc1`, the inhibition is 6.13% (active). For the compound `CC(C)(C)NS(=O)(=O)c1ccc(NC(=O)C2CCCO2)cc1` (centres undefined), the inhibition was -0.07% (inactive). Turning to `CC(=NNC(N)=O)c1ccc(Cl)c(-n2cccc2)c1`, the inhibition was -0.18% (inactive). Consider `CCOC(=O)N1CCN(C(=O)C[C@H]2C[C@@]3(C(=O)OC)C(=C[C@H](C(C)(C)C)O[C@@H]3C)N(Cc3ccc(Cl)cc3Cl)C2=O)CC1`, for which the inhibition was -1.88% (inactive). With `CCOC(=O)[C@]12CCCCC/C=C\1N(Cc1ccc(OC)cc1)C(=O)[C@H]2CC(=O)NCc1ccc(C)o1`, the inhibition is 0.47% (inactive).

Consider `CN1C[C@]2(C=C3CCCCC3n3c(=O)n(-c4ccccc4)c(=O)n32)N=C1NC(=O)c1ccccc1` (some centres undefined), for which the inhibition was -0.17% (inactive). With `CN(C)c1ccc(NC(=O)c2ccncc2)c2ccccc12`, the inhibition was -0.26% (inactive). Turning to `COc1ccc(-c2cn3ccsc3n2)cc1`, the inhibition is 4.57% (active). `Cc1cccc(NC(=O)COc2ccc(Br)cc2C)n1`: the inhibition was 2.42% (inactive). Next, `CC(C)c1ccc(C=NNc2ccc([N+](=O)[O-])cn2)cc1`: 4.69% (active); `O=C(Nc1nc2ccc(Cl)cc2s1)c1cc(-c2ccc(Cl)cc2)nc2ccccc12`: 0.51% (inactive).

Consider `O=C(NCCc1ccc(F)cc1)c1ccc2nccnc2c1`, for which the inhibition is 7.15% (active). Take `O=C(Oc1cccc(NC2=NS(=O)(=O)c3ccccc32)c1)c1ccncc1`: the inhibition was 0.31% (inactive). As to `Cc1ccc(OCc2nnc(SC/C=C/c3ccccc3)n2Cc2ccco2)cc1`, the inhibition was -0.46% (inactive). Take `CNCC(O)c1ccc(O)c(O)c1` (centres undefined): the inhibition is 5.84% (active). Regarding `O=C(C1CCN(S(=O)(=O)c2ccccc2)CC1)N1CCN(C2CCCCC2)CC1`, the inhibition is 0.23% (inactive).

As for `CN(CC(=O)Nc1ccc(F)cc1)CC(=O)N1CCCCC1`, the inhibition was 3.7% (active). On to `C[C@H](C(=O)N(C)c1ccccc1)[C@@H](O)c1ccc(Cl)cc1`, for which the inhibition was -0.7% (inactive).

For the compound `CN(C)Cc1cn(-c2ccc(-c3noc4c3C(=O)N(CC(=O)N3CCOCC3)CC4)cc2)nn1`, the inhibition is -0.33% (inactive). With `COC(=O)[C@]1(C#N)CC(=O)N(CC2CCCCC2)[C@@H]1c1ccccc1`, the inhibition is 1.2% (inactive). For `CCC(CO)Nc1cccc2c1S(=O)(=O)N(Cc1cn(Cc3ccccc3C(F)(F)F)nn1)Cc1ccccc1O2` (centres undefined), the inhibition was 0.53% (inactive). Next, `CCCCNC(=O)C[C@H]1C[C@@]2(C(=O)OC)C(=C[C@H](COCc3ccccc3)O[C@@H]2C)N(Cc2ccc(Cl)cc2Cl)C1=O`: -0.49% (inactive).

In the case of `O=C(COc1ccc(-c2ccccc2)cc1)NN=C1CCCC1`, the inhibition was -1.32% (inactive).

Turning to `O=C1/C(=C\Nc2ccccc2)CCN1c1ncccn1`, the inhibition is 0.43% (inactive). Consider `CCOc1ccc(NC(=O)COc2ccc(S(=O)(=O)N3CCCC3)cc2)cc1`, for which the inhibition was -0.61% (inactive). On to `COc1ccc(N2C(=O)CN=C2Nc2cccc(C)c2C)cc1OC`, for which the inhibition was -0.59% (inactive). `CC(CNC(=O)c1ccc(N)cc1)NC(=O)c1ccc(N)cc1` (centres undefined): the inhibition was 0.06% (inactive). For the compound `O=C(CSc1cccc[n+]1[O-])NCCCc1ccccc1`, the inhibition is -0.54% (inactive).

In the case of `O=C(CSc1nnc(-c2cccc(Cl)c2)n1Cc1ccco1)Nc1ccc(OCc2ccccc2)cc1`, the inhibition is -2.28% (inactive). In the case of `O=C(N/N=C/C=C/c1ccco1)c1cccs1`, the inhibition was 0.78% (inactive).

Take `CN[C@H]1C[C@H]2c3cc(N4CCOCC4)ccc3CCN2C[C@H]1[C@H](C)O`: the inhibition was -0.26% (inactive). For `Nc1nc2c(ncn2[C@@H]2O[C@H](CNS(=O)(=O)N3CCc4ccccc4C3)[C@@H](O)[C@H]2O)c(=O)[nH]1`, the inhibition was -0.84% (inactive).

Take `CC(C)(C)c1csc(NC2=NS(=O)(=O)c3ccccc32)n1`: the inhibition is 5.84% (active). Take `CC(NC(=O)COC(=O)c1ccc2ccccc2n1)c1ccccc1` (centres undefined): the inhibition is 0.44% (inactive).
